Among the data in PubChem BioAssay (EPA / NIEHS) are outcome and AC50 values, retold here.

Each structure is given as a SMILES string. Calls of active or inactive are those of the source. How the source made its calls: active means hit-call score of the fitted dose curve at least 0.9, where 1 is the maximum; inactive means score below 0.9.

The nature of experiment [1]: BSK_KF3CT_SRB: Viability Assessment in the BioMAP Diversity Plus: KF3CT Assay (AID 2283069).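 Further: total protein by sulforhodamine B staining as a cytotoxicity measure; read 24 h after compound addition; fitted for both signal gain and loss against DMSO baseline.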 Particulars: primary human keratinocytes with fibroblasts. In a few lines: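 Keratinocytes co-cultured with foreskin fibroblasts (human primary); chemical added, 24 h; fix 10% TCA, stain 0.1% SRB, A560. Bidirectional fit vs DMSO.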
Read-out in experiment [2]: Interleukin-1 alpha (IL1a), IL1A (gene 3552)
As to the kind of experiment: BSK_KF3CT_IL1a: BioMAP Diversity Plus: KF3CT Assay for Interleukin-1 alpha (IL1a) Biomarker Activity (AID 2283070). Particulars: primary human keratinocytes with fibroblasts; actives raise or lower the signal. In a few lines:
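Chemicals were dosed onto co-cultured human keratinocytes and foreskin fibroblasts, IL-1a was quantified by ELISA at 24 h, and activity was fitted in both directions relative to DMSO controls.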

Read-out in experiment [3]: TIMP metallopeptidase inhibitor 2 (TIMP2), TIMP2 (gene 7077)
As to the kind of experiment: BSK_KF3CT_TIMP2: BioMAP Diversity Plus: KF3CT Assay for TIMP metallopeptidase inhibitor 2 (TIMP2) Biomarker Activity (AID 2283071). To be noted: primary human keratinocytes with fibroblasts; actives raise or lower the signal. In a few lines:
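Human primary keratinocyte/foreskin fibroblast co-culture dosed with chemical and sampled at 24 h. TIMP-2 levels quantified by ELISA; bidirectional fitting against DMSO negative control as baseline.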

Read-out in experiment [4]: Transforming growth factor beta 1 (TGFb1), TGFB1 (gene 7040)
As to the kind of experiment: BSK_KF3CT_TGFb1: BioMAP Diversity Plus: KF3CT Assay for Transforming growth factor beta 1 (TGFb1) Biomarker Activity (AID 2283072). Particulars: primary human keratinocytes with fibroblasts; actives raise or lower the signal. In a few lines:
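Human keratinocyte plus foreskin fibroblast primary co-culture, dosed with chemical for 24 h. TGF-b1 quantified by ELISA. Activity fitted bidirectionally against DMSO negative control as baseline.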

Read-out in experiment [5]: C-C motif chemokine 2 (Homo sapiens) (UniProt P13500)
As to the kind of experiment: BSK_KF3CT_MCP1: BioMAP Diversity Plus: KF3CT Assay for Monocyte Chemoattractant Protein 1 (MCP1/CCL2) Biomarker Activity (AID 2283073). Particulars: primary human keratinocytes with fibroblasts; actives raise or lower the signal. In a few lines:
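ELISA read-out of MCP-1, 24 h post-dose, in primary human skin keratinocytes co-cultured with fibroblasts. Parallel SRB staining monitors cytotoxicity; changes fitted both directions relative to DMSO.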

Read-out in experiment [6]: Matrix Metallopeptidase 9 (MMP9), MMP9 (gene 4318)
As to the kind of experiment: BSK_KF3CT_MMP9: BioMAP Diversity Plus: KF3CT Assay for Matrix Metallopeptidase 9 (MMP9) Biomarker Activity (AID 2283074). To be noted: primary human keratinocytes with fibroblasts; actives raise or lower the signal. In a few lines:
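Human keratinocyte/foreskin fibroblast co-culture; compound added; 24 h; MMP-9 by ELISA; bidirectional fit vs DMSO baseline.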

Read-out in another experiment: CD40, CD40 (gene 958)
As to the kind of experiment: BSK_LPS_CD40: BioMAP Diversity Plus: LPS Assay for CD40 Biomarker Activity (AID 2283076). To be noted: primary human HUVEC with PBMC; actives raise or lower the signal. In a few lines:
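In the LPS system of human endothelial cells with peripheral blood mononuclear cells, CD40 levels were read by ELISA 24 h post-treatment. Signal changes in either direction were fitted against the DMSO baseline, with parallel SRB protein staining.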

Read-out in experiment [7]: E-selectin (Homo sapiens) (UniProt P16581)
Briefly: BSK_LPS_Eselectin: BioMAP Diversity Plus: LPS Assay for Eselectin Biomarker Activity (AID 2283077). Particulars: primary human HUVEC with PBMC; actives raise or lower the signal. In a few lines:
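E-selectin ELISA on LPS-stimulated endothelial cell/PBMC co-cultures, read 24 h post-treatment; gains and losses fitted against DMSO. Parallel SRB staining (0.1% SRB after 10% TCA fixation, 560 nm) flags overt cytotoxicity.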

Read-out in experiment [8]: Interleukin-8 (IL8), CXCL8 (gene 3576)
As to the kind of experiment: BSK_LPS_IL8: BioMAP Diversity Plus: LPS Assay for Interleukin-8 (IL8) Biomarker Activity (AID 2283078). Particulars: primary human HUVEC with PBMC; actives raise or lower the signal. In a few lines:
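ELISA read-out of IL-8 after 24 h chemical treatment of LPS-activated endothelial/PBMC human primary co-cultures. Changes either up or down relative to DMSO; overt cytotoxicity checked by sulforhodamine B staining in parallel wells.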

Read-out in experiment [9]: urokinase plasminogen activator (uPA), PLAU (gene 5328)
As to the kind of experiment: BSK_KF3CT_uPA: BioMAP Diversity Plus: KF3CT Assay for urokinase plasminogen activator (uPA) Biomarker Activity (AID 2283075). Particulars: primary human keratinocytes with fibroblasts; actives raise or lower the signal. In a few lines:
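ELISA readout of uPA, analyzed for signal gain or loss relative to DMSO, from a human primary keratinocyte–foreskin fibroblast co-culture measured 24 h after chemical treatment.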

Broadly, the AC50 is the concentration giving half of the maximal activity seen.

E-selectin (Homo sapiens), sequence (P16581 whole entry, looked up): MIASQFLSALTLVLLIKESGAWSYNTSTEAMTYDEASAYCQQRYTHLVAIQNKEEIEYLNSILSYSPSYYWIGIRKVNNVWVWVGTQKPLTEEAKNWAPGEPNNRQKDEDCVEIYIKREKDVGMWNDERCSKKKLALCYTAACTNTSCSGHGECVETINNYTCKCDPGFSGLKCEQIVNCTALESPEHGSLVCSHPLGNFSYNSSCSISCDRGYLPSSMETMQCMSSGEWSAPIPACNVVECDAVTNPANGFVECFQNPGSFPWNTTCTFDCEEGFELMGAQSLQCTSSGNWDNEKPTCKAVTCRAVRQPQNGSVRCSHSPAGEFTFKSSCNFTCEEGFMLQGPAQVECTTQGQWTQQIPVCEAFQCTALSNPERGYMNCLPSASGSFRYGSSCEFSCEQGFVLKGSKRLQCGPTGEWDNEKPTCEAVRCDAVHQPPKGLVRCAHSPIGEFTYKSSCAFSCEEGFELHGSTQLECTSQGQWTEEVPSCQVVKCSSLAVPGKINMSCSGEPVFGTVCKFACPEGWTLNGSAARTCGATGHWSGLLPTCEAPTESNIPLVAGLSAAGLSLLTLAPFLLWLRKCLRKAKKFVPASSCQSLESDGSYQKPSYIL

`CSC(=O)c1cccc2nnsc12`: the result in experiment [1], in experiment [2], in experiment [3], in experiment [4], in experiment [5] and in [6] was inactive. Also, the outcome was “inactive” with CD40, CD40 (gene 958); “inactive” in experiment [7]; “inactive” in [8].
Take `CCC(O)=C1C(=O)CC(C(=O)O)CC1=O` (stereo not drawn): the result in experiment [1], in experiment [2], in experiment [3], in experiment [4], in experiment [5] and in experiment [6] was inactive. The outcome in experiment [9] was “inactive”; with CD40, CD40 (gene 958), “inactive”; in [7], “inactive”; in experiment [8] it was “inactive”.
As for `CCCN(CCC)c1c([N+](=O)[O-])cc(C(F)(F)F)c(N)c1[N+](=O)[O-]`, the AC50 in experiment [1] was 31.3 µM (active); in experiment [2] it was 31.3 µM (active); in experiment [3], 30.6 µM (active); in experiment [4], 32.1 µM (active); in [5], 30.5 µM (active). Also, the outcome was “inactive” with CD40, CD40 (gene 958) and “inactive” in experiment [7].
For the compound `COC(=O)c1c(Cl)nn(C)c1S(=O)(=O)NC(=O)Nc1nc(OC)cc(OC)n1`, the outcome is “inactive” in experiment [1]; “inactive” in experiment [2]; “inactive” in [3]; “inactive” in [4]; “inactive” in [5]; “inactive” in the experiment with CD40, CD40 (gene 958). Further, the result in experiment [7] and in [8] was inactive.
As for `CC(C)(C)[C@@H](O)[C@@H](Cc1ccc(Cl)cc1)n1cncn1`, the outcome in experiment [1] is “inactive”; in experiment [2] it was “inactive”; in experiment [3], “inactive”; in experiment [4], “inactive”; in experiment [5], “inactive”; in the experiment with CD40, CD40 (gene 958) it was “inactive”. Besides, the outcome in [7] was inactive.
Turning to `C[C@]12CC[C@@H]3c4ccc(O)cc4C[C@@H](CCCCCCCCCS(=O)CCCC(F)(F)C(F)(F)F)[C@H]3[C@@H]1CC[C@@H]2O` (stereo partly drawn), the outcome in experiment [1] is “inactive”; in [2], “inactive”; in experiment [3] it was “inactive”; in [4] it was “inactive”; in experiment [5], “inactive”; with CD40, CD40 (gene 958), “inactive”. The outcome in experiment [7] and in [8] was inactive.
`O=C(Nc1ccc([N+](=O)[O-])cc1Cl)c1cc(Cl)ccc1O`: the half-maximal activity concentration (AC50) in experiment [1] is 0.148 µM (active); in experiment [2] it was 0.735 µM (active); in experiment [3] it was 0.436 µM (active); in [5], 0.148 µM (active); in the experiment with CD40, CD40 (gene 958) it was 0.161 µM (active); in [8], 0.47 µM (active). The result in experiment [4] and in [7] was inactive.
Regarding `O=C(O)C1(C(=O)Nc2ccc(Cl)cc2Cl)CC1`, the outcome in experiment [1] was “inactive”; in experiment [2], “inactive”; in experiment [3], “inactive”; in experiment [4], “inactive”; in experiment [5], “inactive”; in the experiment with CD40, CD40 (gene 958), “inactive”. The result in experiment [7] and in experiment [8] was inactive.
In the case of `COC(=O)c1ccc(I)cc1S(=O)(=O)NC(=O)Nc1nc(C)nc(OC)n1`, the outcome in experiment [1] was “inactive”; in experiment [2], “inactive”; in experiment [3] it was “inactive”; in experiment [4], “inactive”; in [5] it was “inactive”; with CD40, CD40 (gene 958), “inactive”. In addition, in experiment [7], the result was inactive.
`COC(=O)c1cccc(C)c1S(=O)(=O)NC(=O)Nc1nc(OCC(F)(F)F)nc(N(C)C)n1`: the outcome was “inactive” in experiment [1]; “inactive” in experiment [2]; “inactive” in [3]; “inactive” in experiment [4]; “inactive” in experiment [5]; “inactive” in the experiment with CD40, CD40 (gene 958). In addition, the outcome in [7] was inactive.
`C#CCOC(=O)[C@@H](C)Oc1ccc(Oc2ncc(Cl)cc2F)cc1`: the outcome is “inactive” in experiment [1]; “inactive” in experiment [2]; “inactive” in experiment [3]; “inactive” in [4]; “inactive” in experiment [5]; “inactive” in the experiment with CD40, CD40 (gene 958). In addition, the result in experiment [7] and in experiment [8] was inactive.
`CCCCOC(=O)C(C)Oc1ccc(Oc2ccc(C(F)(F)F)cn2)cc1` (stereo not drawn): the outcome in experiment [1] is “inactive”; in experiment [2], “inactive”; in [3] it was “inactive”; in [4], “inactive”; in experiment [5], “inactive”; with CD40, CD40 (gene 958) it was “inactive”. Besides, the outcome in experiment [7] was inactive.
In the case of `CC(=O)[C@H]1CC[C@H]2[C@@H]3CCC4=CC(=O)CC[C@]4(C)[C@H]3CC[C@]12C`, the result in experiment [1], in experiment [3], in experiment [5], in experiment [6] and in [9] was inactive. Further, the AC50 with CD40, CD40 (gene 958) was 20 µM (active); in experiment [7], 25.3 µM (active); in experiment [8] it was 20 µM (active).
As to `CCCCC(CC)COC(=O)c1ccccc1C(=O)O` (stereo not drawn), the outcome was “inactive” in [1]; “inactive” in experiment [2]; “inactive” in experiment [3]; “inactive” in experiment [4]; “inactive” in experiment [5]; “inactive” with CD40, CD40 (gene 958). Further, the result in [7] and in [8] was inactive.
In the case of `S=C([S-])NCCNC(=S)[S-].[Mn+2]`, the outcome is “inactive” in experiment [1]; “inactive” in experiment [2]; “inactive” in experiment [3]; “inactive” in experiment [4]; “inactive” in [5]; “inactive” in the experiment with CD40, CD40 (gene 958). Besides, in [8], the result was inactive. In experiment [7], the half-maximal activity concentration (AC50) is 7.58 µM (active).
